Compounds with a hit are over-represented: about 2.3% of the library has one in this group of screens.
HepG2 tox – counter-screen for TGF-b inhibitors: cytotoxicity in HepG2 cells. HepG2 CAGA-GFP viability, ATP luminescence, 18 h. Potency, µM (titrated, usually from 46.1 µM), hits mostly cytotoxic. hit rate 0.76% among 410,000
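HepG2 CAGA-GFP cells (1000/well, DMEM with 1% FBS) received compound, then TGF-beta at 500 pg/mL final, and were incubated 18 hours at 37 degrees C. Viability was read by CellTiter-Glo luminescence. Media-only wells were set as complete cell-killing and DMSO as no toxicity.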
TGFb SMAD3 inh – inhibitors of TGF-b signaling; HepG2 CAGA-GFP TGF-b/SMAD3 reporter, GFP fluorescence, 18 h; TGF-beta stimulated, 500 pg/mL final; Potency, µM (series often up to 46.1 µM), usual class: inhibitors; hit rate 1.2% among 410,000; further: nearly all actives have a fitted effect of over 65% in size
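TGF-beta reporter screen: HEPG2 CAGA-GFP, 1% FBS, 500 pg/mL TGF-beta final, 18 h; per-cell GFP summed per well; curves fitted and categorized by class.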
ATXN2 expr inh – inhibitors of ATXN2 expression; HEK-293 ATXN2-luciferase reporter, luminescence, 24 h; Potency, µM (series often up to 57 µM), usual class: inhibitors; hit rate 0.72% among 360,000; AID 1745845; further: nearly all actives have a fitted effect of over 55% in size
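ATXN2-luciferase reporter cells (luciferase flanked by upstream and downstream ATXN2 gene portions) were treated 24 h at 37 °C with compounds at up to 57 uM. SteadyGlo luminescence gave expression; GF-AFC fluorescence gave viability.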
S2 tox – cell viability loss in ATXN counter-screen; S2 cells (HEK-293 line with an ATXN2-luciferase reporter) viability, CellTiter-Fluor protease fluorescence, 24 h; hit rate 0.49% among 400,000; Potency, µM (top dose mostly 56.7 µM), most hits filed as cytotoxic; AID 651635; further: nearly all actives have a fitted effect of over 40% in size
Hits are given with their value; . = inactive; ? = inconclusive; / = no result shown; ! = a repeat was not active; [ ] = remark or other dose. The call rests on the fitted dose curve; in most records, active means well fitted curve in the direction sought with a large enough effect; inconclusive means small, poorly fitted or top-dose-only effect, or another doubt; inactive means no such curve, though single readings can be large; an effect the other way counts as inactive or inconclusive.

SMILES	HepG2 tox	TGFb SMAD3 inh	ATXN2 expr inh	S2 tox
C[n+]1c(-c2ccccc2)cc2c(=Cc3ccc([N+](=O)[O-])cc3)c3ccccc3n21	.	?	?	?
CC(C)C(=O)Nc1nc2c(ncn2[C@H]2CC(O)[C@@H](CO)O2)c(=O)[nH]1 (some centres undefined)	.	.	/	/
CC(C)N1C/C(=C/c2cccnc2)C(=O)/C(=C/c2cccnc2)C1	.	7.1µM	.	?
O=C(N/N=C/c1ccc([N+](=O)[O-])s1)c1ccccc1Br	10µM	11µM	?	?
C=CCOC(=O)c1[nH]c2c(c1C)C(=O)CC(c1ccco1)C2 (centres undefined)	.	?	.	?
O=C(NCc1nnnn1-c1ccc(F)cc1)c1ccc([N+](=O)[O-])o1	.	14.1µM	.	.
CN(C)CC/C=C1\c2ccccc2Sc2cc(F)c(Cl)cc21	.	?	.	?
Cc1ccc(C(=O)Oc2ccc(Cl)c3cccnc23)cc1[N+](=O)[O-]	.	11µM	.	.
COc1ccc(-c2nc(CN3CCCCC3c3nccn3C)c(C)o2)c(C)c1C (centres undefined)	.	20µM	?	?
CCN(CC)c1ccc(/C=C2\C=Cc3ccccc32)cc1	.	.	/	/
OC(CNCc1ccc(-c2ccccc2)cc1)c1ccccc1 (centres undefined)	22.4µM	?	.	.
Cc1ccccc1C(=O)Nc1ccc(C(=O)N/N=C/c2ccncc2)cc1	.	.	?	.
C[C@H](CO)N1C[C@H](C)[C@@H](CN(C)C(=O)NC2CCCCC2)Oc2c(NC(=O)Nc3ccc(C(F)(F)F)cc3)cccc2C1=O	.	14.1µM	?	?
C=CCS(=O)(=O)c1nc2ccccc2s1	10µM	18µM	?	/
O=C1NC(c2ccc(Br)cc2)=N/C1=C/c1ccco1	.	.	.	.
CC(C)(C)NC(=O)CON=C1c2ccccc2-c2ccccc21	.	?	.	?
O=C(NCCN1CCOCC1)c1cc(S(=O)(=O)Nc2ccccc2F)c(Cl)cc1Cl	.	.	.	.
Clc1cccc(CSc2nnc(-c3c[nH]c4ccccc34)o2)c1	12.6µM	?	.	.
CCc1ccn2cc(-c3cc(-c4ccccc4)no3)nc2c1	10µM	?	/	?
OC(Br)C(O)C(O)N1CCCc2ccccc21 (centres undefined)	.	.	/	/
Brc1csc(CN2CCc3nc(Nc4ccccc4)ncc3C2)c1	.	13µM	.	?
O=C(Nc1nnc(C2CCCCC2)s1)C1CCN(C(=O)c2ccco2)CC1	.	.	/	/
O=C(NCc1cccnc1)/C(=C/c1ccc(Cl)cc1)NC(=O)c1ccccc1	.	.	.	.
CCOC(=O)c1cc(=O)c2c(OCC(COc3cccc4oc(C(=O)OCC)cc(=O)c34)OC(=O)[C@@H](N)CCCCN)cccc2o1	/	/	.	.
CCCCC(=O)NC(c1ccc(N(CC)CC)cc1)c1ccc2cccnc2c1O (centres undefined)	.	?	2.82µM	.
SMILES	HepG2 tox	TGFb SMAD3 inh	ATXN2 expr inh	S2 tox
CC(=O)Nc1ccccc1-c1nc(CNC(=O)c2ccc(F)c(F)c2)c(C)o1	/	/	/	.
O=C(C=Cc1cccnc1)c1ccccc1	.	20µM	?	/
CCOC(=O)c1coc(C(=O)OCC)c1C(=O)OCC	.	.	.	.
CC(=O)Nc1csc2ccccc12	.	.	/	.
CC(=O)Nc1ccc(/C=C2\C=Cc3ccccc32)cc1	.	.	/	/
Cc1cc(C)nc(S[C@@H]2C[C@@H](C(=O)N3CCCN(C)CC3)N(Cc3cc(F)ccc3F)C2)n1	/	/	/	.
COc1ccccc1-c1nnc(Sc2nc([N+](=O)[O-])nn2C)o1	.	.	10µM	/
NS(=O)(=O)c1ccc(NS(=O)(=O)c2ccc(NC(=S)Nc3ccccc3)cc2)cc1	.	.	.[11.3 µM]	.
Cc1nnc(N/N=C/c2ccc(Br)cc2)n1N	15.8µM	?	.	.
Cc1c(C(=O)NCC(C)(C)N2CCOCC2)cnn1-c1ncc2c(n1)-c1ccccc1CC2	/	/	/	.
CSc1ccccc1CNc1nc(NCC2CC2)nc2ccsc12	11.2µM	15.8µM	?	14.1µM
CCN(CC)CCCC(C)Nc1cc(/C=C/c2ccccc2Cl)nc2cc(Cl)ccc12 (centres undefined)	2.8µM	2.8µM	/	/
COc1cc2c(cc1-c1c(C)noc1C)ncc1[nH]c(=O)n([C@H](C)c3ccccn3)c12	/	/	.	/
COc1cc(OC)cc(-c2c(-c3cccs3)c3cc(-c4ccn[nH]4)ccc3n2C)c1	.	16µM	?	?
O=C1NC(=O)C(Cc2ccccc2)(C2CCN(Cc3cccn3-c3cccnc3)CC2)N1 (centres undefined)	/	/	/	.
Cc1ccn2c(Nc3ccccc3C)c(-c3ccccn3)nc2c1	16µM!	13µM	4µM	/
CCC1CN(CCNC(=O)C(C)(C)O)Cc2cc(OC)ccc2O1 (centres undefined)	/	/	/	.
Cc1ccccc1C(=O)N/N=C/c1ccc([N+](=O)[O-])s1	.	?	7.9µM	?
COCc1ccc(CN2Cc3ccccc3OC(c3ccccc3F)C2)o1 (centres undefined)	/	/	/	.
O=C(CSc1nnc(CNC(=O)C23CC4CC(CC(C4)C2)C3)n1-c1ccc(F)cc1)Nc1ccc(F)cc1	.	?	.	.
O=C(Cc1ccccc1)N/N=C/c1ccc([N+](=O)[O-])s1	.	?	.	.
Clc1ccc(Nc2nc(NCc3ccco3)nc3nccnc23)cc1	.	.	/	/
CC(C)(CN1CCNCC1)NS(=O)(=O)c1ccc(Cl)cc1	25µM	?	?	.
Nc1nc(CCl)nc(Nc2ccc3ccccc3c2)n1	.	?	3.8µM	3.4µM
COc1cc(OC)cc(C(=O)N[C@H](C(=O)Nc2nc(-c3cc(OC)ccc3OC)cs2)C(C)C)c1	.	.	.	.
SMILES	HepG2 tox	TGFb SMAD3 inh	ATXN2 expr inh	S2 tox
O=S(=O)(c1ccccc1)c1nc(-c2ccccc2)oc1NCc1cccnc1	.	.	.	.
Nc1ccc(/C=C/c2cc(Cl)nc3ccccc23)cc1	.	.	/	/
CC(=O)Oc1ccc2nonc2c1OC(C)=O	.	.	/	/
COc1ccc(CCNCC(O)Cn2c3ccccc3c3ccccc32)cc1OC (centres undefined)	11.2µM	?	?	?
CC(C)(C)c1ccc(-n2nc(C#N)c(Cl)cc2=O)cc1	6.3µM	7.1µM	?	/
COc1ccc(Br)cc1/C=C/C(=O)c1ccc(NC(C)=O)cc1	16µM	?	22µM	?
Cc1ccc(CNC(=O)c2ccc([N+](=O)[O-])o2)cc1	14.1µM	.	.	?
O=[N+]([O-])c1ccc(/C=N/Nc2ccnc3cc(Cl)ccc23)o1	20µM	?	.	?
NC(=O)c1ccc(-c2nc(-c3ccc4c(c3)OCO4)c(-c3ccccn3)[nH]2)cc1	/	/	.	/
S=Cc1nc2ccccc2[nH]1	.	.	/	/
C[C@H]1CN([C@@H](C)CO)S(=O)(=O)c2ccc(C#CC3CC3)cc2O[C@H]1CN(C)C(=O)c1cccnc1	.	.	.	.
CCCCC(=O)NC(c1ccccc1OC)c1ccc2cccnc2c1O (centres undefined)	.	?	3.98µM	.

Screens from PubChem.
